# In all, about 5,500 compounds went through this assay and about 2,000 (36%) were called active. Not shown: some 18% with an inconclusive outcome. Some of the results follow. Values without a mark were called inactive. Cut-off read from the data, not from the text of the source: active = normalized growth mostly below about 0.91 (no sharp cut-off); inconclusive = no clear call, values can overlap the other calls; inactive = mostly above about 0.92.
# Assay: chemical genetic growth profiling, strain panel (AID 1159580);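 note: tested at 20 µM; growth read once vehicle control cultures reached saturation at 30 °C; 1 = growth at the plate median or of vehicle wells; lower values mean less growth of the strain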
# Conditions: growth OD
# [1] = S. cerevisiae deletion strains, locus YAL013W, strain DEP1, stronger effect = lower value
# [2] = S. cerevisiae deletion strains, locus YBR229C, strain ROT2, stronger effect = lower value
# [3] = S. cerevisiae deletion strains, locus YDL101C, strain DUN1, stronger effect = lower value
# [4] = S. cerevisiae deletion strains, locus YDL134C, strain PPH21, stronger effect = lower value
# [5] = S. cerevisiae deletion strains, locus YDR150W, strain NUM1, stronger effect = lower value
# [6] = S. cerevisiae deletion strains, locus YEL061C, strain CIN8, stronger effect = lower value
# [7] = S. cerevisiae deletion strains, locus YGR078C, strain PAC10, stronger effect = lower value
# [8] = S. cerevisiae deletion strains, locus YHR030C, strain SLT2, stronger effect = lower value
# [9] = S. cerevisiae deletion strains, locus YHR087W, strain rtc3, stronger effect = lower value
# [10] = S. cerevisiae deletion strains, locus YJR043C, strain POL32, stronger effect = lower value
# [11] = S. cerevisiae deletion strains, locus YJR075W, strain HOC1, stronger effect = lower value
# [12] = S. cerevisiae deletion strains, locus YKL190W, strain CNB1, stronger effect = lower value
# [13] = S. cerevisiae deletion strains, locus YLR039C, strain RIC1, stronger effect = lower value
# [14] = S. cerevisiae deletion strains, locus YLR058C, strain SHM2 (second series), stronger effect = lower value
# [15] = S. cerevisiae deletion strains, locus YLR085C, strain ARP6, stronger effect = lower value
# [16] = S. cerevisiae deletion strains, locus YLR262C, strain YPT6, stronger effect = lower value
# [17] = S. cerevisiae deletion strains, locus YML094W, strain GIM5, stronger effect = lower value
# [18] = S. cerevisiae deletion strains, locus YMR219W, strain ESC1, stronger effect = lower value
# [19] = S. cerevisiae deletion strains, locus YMR263W, strain SAP30, stronger effect = lower value
# [20] = S. cerevisiae deletion strains, locus YNL153C, strain GIM3, stronger effect = lower value
# [21] = S. cerevisiae deletion strains, locus YNL298W, strain CLA4 (second series), stronger effect = lower value
# [22] = S. cerevisiae deletion strains, locus YNL322C, strain KRE1, stronger effect = lower value
# [23] = S. cerevisiae deletion strains, locus YNR030W, strain Alg12, stronger effect = lower value
# [24] = S. cerevisiae deletion strains, locus YPL055C, strain LGE1, stronger effect = lower value
# [25] = S. cerevisiae deletion strains, locus YPL241C, strain CIN2, stronger effect = lower value
# [26] = S. cerevisiae deletion strains, locus YPR135W, strain CTF4, stronger effect = lower value
smiles,measurement,setting,value
CSC(=NS(=O)(=O)c1ccccc1)SC,normalized growth,[1],0.985
same,normalized growth,[2],0.979
same,normalized growth,[3],0.98
same,normalized growth,[4],1.01
same,normalized growth,[5],0.938
same,normalized growth,[6],1.03
same,normalized growth,[7],0.985
same,normalized growth,[8],0.83
same,normalized growth,[9],1.02
same,normalized growth,"S. cerevisiae deletion strains, locus YJL187C, strain SWE1, stronger effect = lower value",1
same,normalized growth,[10],0.96
same,normalized growth,[11],0.977
same,normalized growth,[12],1
same,normalized growth,[13],0.595 (active)
same,normalized growth,[14],0.987
same,normalized growth,[15],0.901
same,normalized growth,[16],0.513 (active)
same,normalized growth,[17],0.921
same,normalized growth,[18],0.995
same,normalized growth,[19],0.974
same,normalized growth,[20],1
same,normalized growth,[21],1.02
same,normalized growth,[22],0.971
same,normalized growth,[23],0.989
same,normalized growth,[24],0.978
same,normalized growth,[25],0.945
same,normalized growth,[26],0.941
COc1ccc(C(C)=O)cc1CSC(=NS(=O)(=O)c1ccccc1)Nc1cccc(F)c1,normalized growth,[1],1.01
same,normalized growth,[2],0.993
same,normalized growth,[3],0.988
same,normalized growth,[4],0.994
same,normalized growth,[5],0.913
same,normalized growth,[6],0.974
same,normalized growth,[7],1.02
same,normalized growth,[8],0.944
same,normalized growth,[9],0.981
same,normalized growth,[10],1.01
same,normalized growth,[11],0.981
same,normalized growth,[12],0.984
same,normalized growth,[13],0.876
same,normalized growth,[14],1
same,normalized growth,[15],0.921
same,normalized growth,[16],0.915
same,normalized growth,[17],0.973
same,normalized growth,[18],0.999
same,normalized growth,[19],0.998
same,normalized growth,"S. cerevisiae deletion strains, locus YMR307W, strain GAS1, stronger effect = lower value",0.737
same,normalized growth,[20],1.03
same,normalized growth,[21],0.963
same,normalized growth,[22],0.98
same,normalized growth,[23],0.952
same,normalized growth,[24],1.02
same,normalized growth,[25],0.983
same,normalized growth,[26],1.03
same,normalized growth,"S. cerevisiae strains, strain wild type, stronger effect = lower value",0.988

# Source: PubChem BioAssay AID1159580 (chemical genetic matrix, 2015)
